Here are results for 15 molecules from PubChem BioAssay (NCI).

Some test systems named below: SR leukemia; RPMI-8226 leukemia; OVCAR-8 ovarian; OVCAR-5 ovarian; OVCAR-4 ovarian; SK-OV-3 ovarian; IGROV1 ovarian; HS 578T breast; NCI/ADR-RES ovarian; OVCAR-3 ovarian.
Assay in all cases: NCI-60 one-dose screen, 48 h (100 = growth as untreated, 0 = no growth, -100 = all killed)
Details in all cases: 10 µM unless noted

Each structure is given as a SMILES string. Compounds without any hit were thinned out: in the full panel of roughly 83,000, 20% have a hit.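 Each cell line was grown in a 96-well plate and treated with one concentration of compound for 48 hours. Values below 10 were considered active.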 Unmarked numbers belong to inactive results. Calls of active or inactive are those of the source.

Turning to `ClC1=C(Br)C(Br)(Br)C(=C(Br)Br)C1(Br)Br`, the growth in the test with SR leukemia was 44%; with RPMI-8226 leukemia, 73.1%; in the test on OVCAR-8 ovarian it was 85.1%; in the test with OVCAR-5 ovarian, 110%; with OVCAR-4 ovarian, 99.1%; with SK-OV-3 ovarian, 118%. The growth with IGROV1 ovarian is 102%; in the test with HS 578T breast, 103%; in the test on NCI/ADR-RES ovarian, 110%.

As to `O=S(=O)(NCCNc1nccc(-c2c(-c3cccc(O)c3)nc3occn23)n1)c1ccccc1`, the growth in the test with SR leukemia was 75.7%; with RPMI-8226 leukemia, 92.8%; in the test on OVCAR-8 ovarian it was 79.8%; in the test with OVCAR-5 ovarian, 117%; in the test on OVCAR-4 ovarian, 123%; with SK-OV-3 ovarian, 97.2%. The growth is 47.8% with IGROV1 ovarian, 91.8% in the test on HS 578T breast and 112% in the test with NCI/ADR-RES ovarian.

Take `NC(=NCc1ccccc1)C(N=Nc1ccccc1)C(=O)NCc1ccccc1` (centres undefined): the growth in the test with SR leukemia is 19.1%; in the test on RPMI-8226 leukemia, 90.9%; in the test on OVCAR-8 ovarian it was 31.1%; in the test on OVCAR-5 ovarian, 100%; in the test on OVCAR-4 ovarian, 76.5%; in the test with SK-OV-3 ovarian, 95.6%. The growth in the test with IGROV1 ovarian is 81.5%; with HS 578T breast it was 64%; in the test on NCI/ADR-RES ovarian, 50.2%.

As for `O=C(Cc1ccccc1)NNc1nc(Cl)nc(N2CCN(C(c3ccccc3)c3ccccc3)CC2)n1`, the growth with SR leukemia was 10.7%; in the test with RPMI-8226 leukemia, 101%; in the test on OVCAR-8 ovarian, 91.8%; in the test with OVCAR-5 ovarian, 94.8%; in the test with OVCAR-4 ovarian it was 106%; in the test on SK-OV-3 ovarian, 105%. Besides, the results for the growth with IGROV1 ovarian, in the test with HS 578T breast and in the test on NCI/ADR-RES ovarian were 64.5%, 98.9% and 102%, respectively.

As to `Cc1cccc(NC(=O)Nc2ccc(-c3ccc4c(c3)NC(=O)/C4=C\c3ccc[nH]3)cc2)c1`, the growth in the test on SR leukemia is 23.6%; in the test on RPMI-8226 leukemia, 91.4%; in the test with OVCAR-8 ovarian, 105%; in the test with OVCAR-5 ovarian it was 96.3%; with OVCAR-4 ovarian, 73.4%; with SK-OV-3 ovarian, 90.5%. For the same molecule, the figures for the growth with IGROV1 ovarian, in the test with HS 578T breast and in the test on NCI/ADR-RES ovarian were 78%, 95.7% and 93.8%, respectively.

As to `O=S(=O)(NCCCNc1nccc(-c2c(-c3cccc(O)c3)nc3occn23)n1)c1ccc(Cl)cc1`, the growth in the test with SR leukemia was 87.1%; in the test on RPMI-8226 leukemia it was 81%; in the test with OVCAR-8 ovarian, 77.5%; in the test with OVCAR-5 ovarian it was 130%; in the test on OVCAR-4 ovarian, 108%; in the test on SK-OV-3 ovarian, 75.4%. Further, the growth in the test on IGROV1 ovarian is 59.7%; in the test on HS 578T breast it was 92.8%; in the test with NCI/ADR-RES ovarian, 112%.

With `Cc1ccc(NC(=O)c2cc(-c3nc4ccccc4s3)c(=O)n(NS(=O)(=O)c3ccc(Cl)cc3)c2N)cc1`, the growth in the test on SR leukemia was 95%; in the test on RPMI-8226 leukemia, 94.6%; in the test with OVCAR-8 ovarian it was 103%; in the test with OVCAR-4 ovarian it was 103%; with SK-OV-3 ovarian, 108%; in the test on IGROV1 ovarian, 99.7%. The growth was 103% with OVCAR-3 ovarian, 104% in the test on HS 578T breast and 105% with NCI/ADR-RES ovarian.

Turning to `COc1ccc(C(C)=O)c(OC)c1`, the growth was 119% in the test with SR leukemia; 100% with RPMI-8226 leukemia; 109% with OVCAR-8 ovarian; 103% with OVCAR-4 ovarian; 105% in the test with SK-OV-3 ovarian; 127% with IGROV1 ovarian. For the same molecule, the growth in the test on OVCAR-3 ovarian is 117%; in the test on HS 578T breast, 113%; in the test on NCI/ADR-RES ovarian it was 108%.

For the molecule `COc1cc2oc(-c3cccc(C(=O)Nc4ccc(Cl)cc4)c3)cc(=O)c2c(O)c1OC`, the growth was 65.1% in the test with SR leukemia; 70% in the test on RPMI-8226 leukemia; 16.3% with OVCAR-8 ovarian; 79.1% in the test with OVCAR-5 ovarian; -30.4% (active) in the test with OVCAR-4 ovarian; 54% with IGROV1 ovarian. Besides, the figures for the growth in the test on OVCAR-3 ovarian, with HS 578T breast and with NCI/ADR-RES ovarian were 30.4%, 6.66% (active) and 37.3%, respectively.

For `COc1ccc(/C=C/c2nc(Nc3cccc(NC(C)=O)c3)c3ccccc3n2)cc1`, the growth in the test with SR leukemia is 64.7%; in the test on RPMI-8226 leukemia, 89.3%; in the test on OVCAR-8 ovarian it was 84.5%; in the test on OVCAR-4 ovarian, 104%; in the test with SK-OV-3 ovarian it was 99.5%; in the test with IGROV1 ovarian, 99.7%. Moreover, the figures for the growth in the test on HS 578T breast and with NCI/ADR-RES ovarian were 89.1% and 90%, respectively.

Regarding `CCOC(=O)Oc1c(OC)cc(C(=O)c2ccc(OC)c(OC(=O)CCl)c2OC)cc1OC`, the growth in the test with SR leukemia was 29.4%; with RPMI-8226 leukemia, 18.4%; with OVCAR-8 ovarian it was 25.5%; with OVCAR-5 ovarian, 77%; in the test with OVCAR-4 ovarian, 79.8%; with IGROV1 ovarian, 40.4%. In addition, the growth is -18.4% (active) in the test with OVCAR-3 ovarian, 15.2% in the test on HS 578T breast and -5.85% (active) in the test on NCI/ADR-RES ovarian.

As for `CCCCCCNC(=O)Nc1ccc2cc3ccc(NC(=O)NCCCCCC)cc3nc2c1`, the growth in the test on SR leukemia was -33% (active); with RPMI-8226 leukemia it was 0.729% (active); in the test with OVCAR-8 ovarian it was -82.7% (active); with OVCAR-5 ovarian it was 9.67% (active); in the test on OVCAR-4 ovarian, 56.9%; with IGROV1 ovarian, 11.4%. Besides, the growth is -5.6% (active) in the test with OVCAR-3 ovarian, -53.7% (active) in the test on HS 578T breast and 100% in the test on NCI/ADR-RES ovarian.

For `CCCOC(=O)N[C@H]1CCc2c(Cl)c(OC)c(OC)c(OC)c2-c2ccc(SC)c(=O)cc21`, the growth is 4.56% (active) in the test on SR leukemia; -2.97% (active) in the test on RPMI-8226 leukemia; 21.6% with OVCAR-8 ovarian; 44.7% with OVCAR-5 ovarian; 36.3% in the test on OVCAR-4 ovarian; 11.7% in the test with IGROV1 ovarian. In addition, the figures for the growth with OVCAR-3 ovarian, in the test on HS 578T breast and with NCI/ADR-RES ovarian were -24.7% (active), 9.75% (active) and 13.6%, respectively.

For the molecule `CN(C)CCn1c2ccc(Br)cc2c2nc3ccccc3nc21`, the growth with SR leukemia is 11.2%; in the test on RPMI-8226 leukemia it was 9.2% (active); in the test with OVCAR-8 ovarian, 32.9%; in the test with OVCAR-5 ovarian, 46.4%; with OVCAR-4 ovarian, 44%; with IGROV1 ovarian it was 18%. The growth was 39.9% in the test with OVCAR-3 ovarian, 77.8% in the test with HS 578T breast and 31.8% in the test on NCI/ADR-RES ovarian.

Regarding `COc1ccc(OC)c(-c2cc(-c3ccc(Cl)cc3)c3c(N)c(C(=O)c4ccc(Cl)cc4)sc3n2)c1`, the growth in the test on SR leukemia was 101%; in the test on RPMI-8226 leukemia it was 94.2%; with OVCAR-8 ovarian it was 104%; in the test on OVCAR-4 ovarian, 93.1%; in the test with SK-OV-3 ovarian it was 89.8%; with IGROV1 ovarian it was 92.1%. Besides, the growth in the test with OVCAR-3 ovarian is 103%; in the test with HS 578T breast it was 115%; with NCI/ADR-RES ovarian, 103%.
